# Experimental data reported in the supplement of paper PMC8728848.
# Many of the other results were omitted from the sample, so the strongest signals are more common in it than they were.
# B1: B725 (Bifidobacterium sp) (protein)
# chain: MNNTTRAVIATAAIGALLIPLAGCGNTTTSSGKTELTVWSWDASIDRAAKSFMKANPDITVKVSNVGSTEETYTALNNAAQAGSGLPDVTLIEYLAIPQFVHSDTLMDLSKVYNTAKLKDTFTPGTWNSVNINGGLYAMPADSGPMAYFYDKDVFDKAGISEPPTTWDEFYEDAKKIRATGSYITSDSGDAGLFNAMMWAMGGHAYKLNDDKLTINIAKDKGAQRFMDLWQKMRDEDLIDVHTKTWTDDWMKSLGDGSIASLISGAWMANNLLQGVPQATGKFRVALLPTIDGTPINGEYGGSGLAITKKIPDGKLDAAKKFVEYVTTNDEGIDARVSNGSFPATTKTLNQKDFLAKTTLRNTDGSDNEFFGGQKYNEIFSQAAKDVTGKWEFLPFEPYARSVYNDNMGSFFAGKTSFRTAADNWQKALKDYAKDQGFTVQ
# Experiments:
# Test in all cases: glycan array binding signal (z-score within array); higher = stronger binding
# Details in all cases: glycan notation: IUPAC condensed, linker removed
# [1] = molecular target: Fuc(a1-2)Gal
# Method in brief: (§1)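 Negative Z-scores can be read as non-binding. The Z-score is calculated within each array and then averaged across arrays of one protein sequence at different concentrations or buffers and across linkers. Arrays, 3228 in all, were curated from the Consortium for Functional Glycomics database and kept only where the protein sequence was available.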
# [2] = molecular target: Fuc(a1-2)Gal(b1-3)GalNAc
# Method in brief: as §1
# [3] = molecular target: Fuc(a1-2)Gal(b1-3)GlcNAc(b1-2)Man(a1-3)[Fuc(a1-2)Gal(b1-3)GlcNAc(b1-2)Man(a1-6)]Man(b1-4)GlcNAc(b1-4)[Fuc(a1-6)]GlcNAc
# Method in brief: as §1
# [4] = molecular target: Fuc(a1-2)Gal(b1-3)GlcNAc6S
# Method in brief: as §1
# [5] = molecular target: Fuc(a1-2)Gal6S(b1-4)Glc
# Method in brief: as §1
# [6] = molecular target: Fuc(a1-2)[Gal(a1-3)]Gal(b1-4)[Fuc(a1-3)]GlcNAc(b1-3)GalNAc
# Method in brief: as §1
# [7] = molecular target: Fuc(a1-2)[Gal(a1-4)]Gal(b1-4)GlcNAc
# Method in brief: as §1
# [8] = molecular target: Fuc(a1-2)[GalNAc(a1-3)]Gal(b1-4)Glc
# Method in brief: as §1
# [9] = molecular target: Fuc(a1-2)[GalNAc(a1-3)]Gal(b1-4)[Fuc(a1-3)]GlcNAc
# Method in brief: as §1
# [10] = molecular target: Fuc(a1-3)[Gal(b1-4)]GlcNAc(b1-3)Gal(b1-4)[Fuc(a1-3)]GlcNAc(b1-3)Gal(b1-4)[Fuc(a1-3)]GlcNAc
# Method in brief: as §1
# [11] = molecular target: Fuc(a1-3)[Gal(b1-4)]GlcNAc(b1-3)GalNAc
# Method in brief: as §1
# [12] = molecular target: Fuc(b1-3)GlcNAc
# Method in brief: as §1
# [13] = molecular target: Gal(a1-3)Gal(b1-4)GlcNAc(b1-2)Man
# Method in brief: as §1
# [14] = molecular target: Gal(a1-3)Gal(b1-4)GlcNAc(b1-3)GalNAc
# Method in brief: as §1
# [15] = molecular target: Gal(b1-3)[Fuc(a1-4)]GlcNAc(b1-3)Gal(b1-4)[Fuc(a1-3)]GlcNAc
# Method in brief: as §1
# [16] = molecular target: Gal(b1-3)[GlcNAc(b1-6)]GalNAc
# Method in brief: as §1
# [17] = molecular target: Gal(b1-4)GalNAc(a1-3)[Fuc(a1-2)]Gal(b1-4)GlcNAc
# Method in brief: as §1
# [18] = molecular target: Gal(b1-4)GlcNAc(b1-2)Man(a1-3)[Gal(b1-4)GlcNAc(b1-2)Man(a1-6)]Man(b1-4)GlcNAc(b1-4)[Fuc(a1-6)]GlcNAc
# Method in brief: as §1
# [19] = molecular target: Gal(b1-4)GlcNAc(b1-2)Man(a1-3)[Gal(b1-4)GlcNAc(b1-2)Man(a1-6)][Gal(b1-4)GlcNAc(b1-4)]Man(b1-4)GlcNAc(b1-4)[Fuc(a1-6)]GlcNAc
# Method in brief: as §1
# [20] = molecular target: Gal(b1-4)GlcNAc(b1-3)Gal(b1-4)Glc
# Method in brief: as §1
# [21] = molecular target: Gal(b1-4)GlcNAc(b1-3)Gal(b1-4)GlcNAc(b1-3)Gal(b1-4)GlcNAc
# Method in brief: as §1
# [22] = molecular target: Gal(b1-4)GlcNAc(b1-3)Gal(b1-4)GlcNAc(b1-3)Gal(b1-4)GlcNAc(b1-2)Man(a1-3)[Gal(b1-4)GlcNAc(b1-3)Gal(b1-4)GlcNAc(b1-3)Gal(b1-4)GlcNAc(b1-2)Man(a1-6)]Man(b1-4)GlcNAc(b1-4)GlcNAc
# Method in brief: as §1
# [23] = molecular target: Gal(b1-4)GlcNAc(b1-3)Gal(b1-4)GlcNAc(b1-3)Gal(b1-4)GlcNAc(b1-2)Man(a1-3)[Gal(b1-4)GlcNAc(b1-3)Gal(b1-4)GlcNAc(b1-3)Gal(b1-4)GlcNAc(b1-2)Man(a1-6)]Man(b1-4)GlcNAc(b1-4)[Fuc(a1-6)]GlcNAc
# Method in brief: as §1
# [24] = molecular target: Gal(b1-4)GlcNAc(b1-3)Gal(b1-4)GlcNAc(b1-3)Gal(b1-4)GlcNAc(b1-2)[Gal(b1-4)GlcNAc(b1-3)Gal(b1-4)GlcNAc(b1-3)Gal(b1-4)GlcNAc(b1-6)]Man(a1-6)[Gal(b1-4)GlcNAc(b1-3)Gal(b1-4)GlcNAc(b1-3)Gal(b1-4)GlcNAc(b1-2)Man(a1-3)]Man(b1-4)GlcNAc(b1-4)[Fuc(a1-6)]GlcNAc
# Method in brief: as §1
# [25] = molecular target: Gal(b1-4)GlcNAc(b1-3)Gal(b1-4)GlcNAc(b1-3)Gal(b1-4)GlcNAc(b1-3)Gal(b1-4)GlcNAc(b1-2)Man(a1-3)[Gal(b1-4)GlcNAc(b1-3)Gal(b1-4)GlcNAc(b1-3)Gal(b1-4)GlcNAc(b1-3)Gal(b1-4)GlcNAc(b1-2)Man(a1-6)]Man(b1-4)GlcNAc(b1-4)GlcNAc
# Method in brief: as §1
# [26] = molecular target: Gal(b1-4)GlcNAc(b1-3)Gal(b1-4)GlcNAc(b1-3)Gal(b1-4)GlcNAc(b1-3)Gal(b1-4)GlcNAc(b1-2)Man(a1-3)[Gal(b1-4)GlcNAc(b1-3)Gal(b1-4)GlcNAc(b1-3)Gal(b1-4)GlcNAc(b1-3)Gal(b1-4)GlcNAc(b1-2)Man(a1-6)]Man(b1-4)GlcNAc(b1-4)[Fuc(a1-6)]GlcNAc
# Method in brief: as §1
# [27] = molecular target: Gal(b1-4)GlcNAc(b1-3)Gal(b1-4)GlcNAc(b1-3)Gal(b1-4)GlcNAc(b1-3)Gal(b1-4)GlcNAc(b1-2)[Gal(b1-4)GlcNAc(b1-3)Gal(b1-4)GlcNAc(b1-3)Gal(b1-4)GlcNAc(b1-3)Gal(b1-4)GlcNAc(b1-6)]Man(a1-6)[Gal(b1-4)GlcNAc(b1-3)Gal(b1-4)GlcNAc(b1-3)Gal(b1-4)GlcNAc(b1-3)Gal(b1-4)GlcNAc(b1-2)Man(a1-3)]Man(b1-4)GlcNAc(b1-4)[Fuc(a1-6)]GlcNAc
# Method in brief: as §1
# [28] = molecular target: Gal(b1-4)GlcNAc(b1-3)Gal(b1-4)GlcNAc(b1-3)Gal(b1-4)GlcNAc(b1-3)Gal(b1-4)GlcNAc(b1-3)Gal(b1-4)GlcNAc(b1-2)Man(a1-3)[Gal(b1-4)GlcNAc(b1-3)Gal(b1-4)GlcNAc(b1-3)Gal(b1-4)GlcNAc(b1-3)Gal(b1-4)GlcNAc(b1-3)Gal(b1-4)GlcNAc(b1-2)Man(a1-6)]Man(b1-4)GlcNAc(b1-4)[Fuc(a1-6)]GlcNAc
# Method in brief: as §1
# [29] = molecular target: Gal(b1-4)GlcNAc(b1-3)Gal(b1-4)GlcNAc(b1-3)Gal(b1-4)GlcNAc(b1-3)Gal(b1-4)GlcNAc(b1-3)Gal(b1-4)GlcNAc(b1-2)[Gal(b1-4)GlcNAc(b1-3)Gal(b1-4)GlcNAc(b1-3)Gal(b1-4)GlcNAc(b1-3)Gal(b1-4)GlcNAc(b1-3)Gal(b1-4)GlcNAc(b1-6)]Man(a1-6)[Gal(b1-4)GlcNAc(b1-3)Gal(b1-4)GlcNAc(b1-3)Gal(b1-4)GlcNAc(b1-3)Gal(b1-4)GlcNAc(b1-3)Gal(b1-4)GlcNAc(b1-2)Man(a1-3)]Man(b1-4)GlcNAc(b1-4)[Fuc(a1-6)]GlcNAc
# Method in brief: as §1
# [30] = molecular target: Gal(b1-4)GlcNAc(b1-3)Gal(b1-4)GlcNAc(b1-3)Gal(b1-4)GlcNAc(b1-3)Gal(b1-4)GlcNAc(b1-3)Gal(b1-4)GlcNAc(b1-3)Gal(b1-4)GlcNAc(b1-2)Man(a1-3)[Gal(b1-4)GlcNAc(b1-3)Gal(b1-4)GlcNAc(b1-3)Gal(b1-4)GlcNAc(b1-3)Gal(b1-4)GlcNAc(b1-3)Gal(b1-4)GlcNAc(b1-3)Gal(b1-4)GlcNAc(b1-2)Man(a1-6)]Man(b1-4)GlcNAc(b1-4)GlcNAc
# Method in brief: as §1
binder,measurement,setting,value
B1,glycan array binding signal (z-score),[1],-0.221
same,glycan array binding signal (z-score),[2],-0.216
same,glycan array binding signal (z-score),[3],-0.181
same,glycan array binding signal (z-score),[4],-0.234
same,glycan array binding signal (z-score),[5],-0.199
same,glycan array binding signal (z-score),[6],-0.208
same,glycan array binding signal (z-score),[7],-0.23
same,glycan array binding signal (z-score),[8],-0.222
same,glycan array binding signal (z-score),[9],-0.217
same,glycan array binding signal (z-score),[10],-0.21
same,glycan array binding signal (z-score),[11],-0.216
same,glycan array binding signal (z-score),[12],-0.226
same,glycan array binding signal (z-score),[13],-0.214
same,glycan array binding signal (z-score),[14],-0.225
same,glycan array binding signal (z-score),[15],-0.203
same,glycan array binding signal (z-score),[16],-0.224
same,glycan array binding signal (z-score),[17],-0.218
same,glycan array binding signal (z-score),[18],-0.204
same,glycan array binding signal (z-score),[19],-0.231
same,glycan array binding signal (z-score),[20],6.34
same,glycan array binding signal (z-score),[21],6.94
same,glycan array binding signal (z-score),[22],5.11
same,glycan array binding signal (z-score),[23],4.38
same,glycan array binding signal (z-score),[24],7.51
same,glycan array binding signal (z-score),[25],5.3
same,glycan array binding signal (z-score),[26],4.85
same,glycan array binding signal (z-score),[27],6.73
same,glycan array binding signal (z-score),[28],4
same,glycan array binding signal (z-score),[29],5.49
same,glycan array binding signal (z-score),[30],8.21
